Results: PubChem BioAssay (NCI)
The panel holds about 83,000 compounds, 20% with a hit somewhere; the sample as a whole holds those more often.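 In brief: 96-well plates, 48 h treatment, single concentration, percent growth endpoint.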 Unmarked numbers belong to inactive results. Activity calls are given as the source filed them. Rule for the calls: active = growth percent below 10; inactive = the rest.

System: HL-60(TB) leukemia
Assay: NCI-60 one-dose screen, 48 h (100 = growth as untreated, 0 = no growth, -100 = all killed)
Details: 10 µM unless noted

| SMILES | growth |
| --- | --- |
| CNc1ccc(NC)c2c1C(=O)c1ccccc1C2=O | 87.3% |
| Cc1cc(NCCCNc2ccnc3cc(Cl)ccc23)nc(N2CCN(C)CC2)n1 | 15.7% |
| COC(=O)CCC/C=C\C[C@H]1C=CC(=O)/C1=C/C[C@@H](O)CCc1cccc(C(F)(F)F)c1 | -18.2% (active) |
| COc1ccc2c(c1)OC(N)=C(C#N)C2c1ccc(F)cc1 (configuration not stated) | -14.7% (active) |
| O=C1Nc2ccc(F)cc2C12Nc1cc(Cl)ccc1S2 (configuration not stated) | 65.5% |
| Cc1nn(CC(=O)O)c2c1C(=O)CC(C)(C)C2 | 100% |
| O=S(=O)(Nc1ncccn1)c1ccc(Nc2ccc3nnc(-c4ccncc4)n3n2)cc1 | 101% |
| COc1ccc(-c2nc(N3CCN(C(=O)C4CCCCC4)CC3)c3c4c(sc3n2)CCCC4)cc1 | 39% |
| Cc1cc(N2CCOCC2)nc(N(CCCNc2ccnc3cc(Cl)ccc23)Cc2ccc3c(c2)OCO3)n1 | -60.9% (active) |
| O=C(N/N=C/c1ccc([N+](=O)[O-])cc1)c1ccc2nc(-c3ccc(Cl)cc3)[nH]c2c1 | 6.58% (active) |
| CC(NC(=O)C(C)Oc1ccc(Cl)cc1Cl)C(=O)O (configuration not stated) | 105% |
| O=C(Nc1ccccc1)OCC1OCOC(COC(=O)Nc2ccccc2)C1OC(=O)Nc1ccccc1 (configuration not stated) | 122% |
| CCN(CC)CC#CCOC(=O)[C@]1(C)CCC[C@@]2(C)[C@H]1CC(C=O)=C1C=C(C(C)C)CC[C@@H]12 | 51.6% |
| COc1cc2nnc3c4cccnc4[nH]c3c2cc1OC | -54.3% (active) |
| Nc1c(C(=O)Nc2ccccn2)sc2nc3c(cc12)C(O)CCC3 (configuration not stated) | 9.6% (active) |
| CC(=O)C(=Cc1ccc(C=C(C(C)=O)C(C)=O)cc1)C(C)=O | 7.08% (active) |
| COC(=O)C(Cc1ccccc1)NC(=O)NC(=O)NC(=O)CI (configuration not stated) | -51.3% (active) |
| Nc1ccc(Cl)c(S(=O)(=O)O)c1 | 90.5% |
| CC/C(Cc1ccccc1)=C(\c1ccc(OCCN2CCCCCC2)cc1)c1ccc(OC(=O)NCc2ccccc2)cc1 | 37% |
| COc1ccc(Nc2ncc(C#N)c(NCCCNC(=O)C3CCC3)n2)cc1 | 41% |
| O=C(NCc1ccco1)Nc1cccc2c(NC(=O)NCc3ccco3)cccc12 | 66.5% [100 µM] |

| SMILES | growth |
| --- | --- |
| COc1ccc(/C(C)=C(\c2ccc(Cl)cc2)c2ccc(OCCCN(C)C)cc2)cc1 | 67.1% |
| COc1ccc(-c2nn(-c3cccc(Cl)c3)cc2/C=C2\NC(=S)N(c3ccc(Cl)cc3)C2=O)cc1 | 24.9% |
| CC1CCN(CCCCCOc2ccc3oc4cc(Cl)ccc4c(=O)c3c2)CC1 | 43.4% |
| O=c1ccccc(-c2ccc(Br)cc2)c1O | -35.9% (active) |
| O=C(CCn1cnc2c(cc(-c3ccccc3)n2-c2ccccc2)c1=O)Nc1ccc(F)cc1 | 86.6% |
| CCCCN(CCC#N)C(N)=O | 99.6% |
| CNc1nc2c(s1)C(c1cc(F)ccc1F)CC(=O)N2 (configuration not stated) | 46.7% |
| OC(c1cc(-c2cccc(Cl)c2)nc2ccccc12)C1CCCCN1 (configuration not stated) | -63.1% (active) |
| Cc1nc2sc(C(=O)Nc3cccc4ccccc34)c(N)c2cc1C(=O)c1ccccc1 | -50.6% (active) |
| COc1ccc(OC)c(C2C(C#N)=C(N)Oc3cc(O)ccc32)c1 (configuration not stated) | 88.6% |
| CC(C)c1ccc(C(=O)Nc2sc3c(c2C#N)CCC(=O)C3)cc1 | -16.7% (active) |
| CCCCCCCCCCC(C(O)c1ccccc1)N1CCCCC1 (configuration not stated) | -28.5% (active) |
| Cc1cccc2c(=O)c3c(sc12)c(N1CCNCC1)nc1ccccc13 | 52.9% |
| O=C1Nc2ccccc2/C1=C\c1nc(-c2ccccc2)n2ccccc12 | 85.6% |
| O=C1Nc2ccccc2/C1=C/c1ccc[nH]1 | 103% |
| O=C(O)C(O)C(O)C(=O)O.[NH-]C1CCCCC1[NH-].[Pt+2] (configuration not stated) | 104% |
| COc1ccc(C(=O)OC2C(OC3C(O)COC(O[C@H]4C[C@H]5[C@@H]6CC=C7C[C@@H](O)CC[C@]7(C)[C@H]6CC[C@]5(C)[C@H]4[C@H](C)C(=O)CCC(C)C)C3OC(N)=O)OCC(O)C2O)cc1 (some centres not stated) | -36.9% (active) |
| COC(=O)CCC/C=C\C[C@H]1C=CC(=O)/C1=C/C[C@@H](O)C/C=C\CC(F)(F)F | 1.03% (active) |
| COc1ccc(-c2cc3c(nn2)-c2ccccc2C3=O)cc1 | 57.4% |
| COc1ccc(C(=O)c2cc(OC)c(OC)c(OC)c2)cc1OC(=O)C(Cl)(Cl)Cl | -45.3% (active) |
| NS(=O)(=O)c1ccc(N=Nc2c(O)n(Cc3ccccc3)c3ccc(Cl)cc23)cc1 | 95% |

| SMILES | growth |
| --- | --- |
| Oc1ccccc1\C=N/N=C/C=C/c1ccccc1 | 38.5% |
| COc1ccc(S(=O)(=O)NCCNc2nccc(-c3c(-c4cccc([N+](=O)[O-])c4)nc4sccn34)n2)cc1 | 110% |
| CC(=O)c1cc(O)ccc1O | 62.1% |
| O=C(CN1CCN(c2cc3c(cc2F)c(=O)c(C(=O)O)cn3C2CC2)CC1)Nc1nc(-c2ccc(Cl)cc2)cs1 | 19.6% |
| COc1cc2cc3cc4cc(OC)c(OC)cc4c(C)[n+]3cc2cc1OC (tested in a mixture with another compound) | 33% |
| O=C(/C=C/c1ccccc1)c1cccs1 | 102% |
| N#CSCC1CC(O)(c2ccccc2)C(c2ccccc2)C(c2ccc(Cl)cc2)O1 (configuration not stated) | -1.83% (active) |
| O=C(Cc1ccc(-c2ccc(OCCN3CCOCC3)cc2)cn1)NCc1ccccc1 | -31.2% (active) |
| COc1cccc2c1O/C(=C\c1c([N+](=O)[O-])ncn1C)C2=O | 95.8% |
| c1ccc2cc(Cn3c(-c4ccc5ccccc5c4)[n+](Cc4ccc5ccccc5c4)c4ccccc43)ccc2c1 | -45.9% (active) |
| CCC(c1ccc(OC)cc1)C(CC)c1ccc(O)c(CN2CCCC2)c1 (configuration not stated) | -45.9% (active) |
| CCN(CC)CCNc1ccc([N+](=O)[O-])c2sc3cc(Cl)ccc3c(=O)c12 | 54.7% |
| COc1ccc2c3c(c4ccccc4cc13)C(=O)N(CCN(C)CCN)C2=O | -58.1% (active) |
| COc1cc2c(cc1O)CC[C@@H]1[C@@H]2CC[C@]2(C)[C@@H](NCCN(C)C)CC[C@@H]12 | -67.7% (active) |
| C#COc1cccc(Nc2ncnc3cc(NC(=O)[C@@H](C)Cl)ccc23)c1 | 10.9% [6.25 µM] |
| CCCCCC#CC(=O)O | 97.4% |
| CCNC(=O)Oc1ccc(/C(=C(/CC)Cc2ccccc2)c2ccc(OCCN3CCOCC3)cc2)cc1 | 5.28% (active) |
| CC1Cc2c(ncn3c(-c4ccc(F)cc4)nnc23)N(C)c2ccccc21 (configuration not stated) | 91.2% |
| C[C@H]1C=C(C[C@@H](O)CCCCCCCCCC[C@@H](O)[C@H]2CCC(=O)O2)C(=O)O1 | 102% |
| N#CN1CC[C@H](C(=O)Nc2ncc(-c3ccccc3)s2)C1 | -23.2% (active) |
| CN(CCC#N)c1ccc(/C=C2\NC(=O)NC2=O)cc1 | 92.2% |

| SMILES | growth |
| --- | --- |
| C=CC1=C(C(=O)O)N2C(=O)[C@@H](NC(=O)/C(=N\O)c3csc(N)n3)[C@H]2SC1 (stereo in doubt) | 118% |
| CCOC(=O)/C(C#N)=C1/NNC(=Nc2cccnc2)S1 | 102% |
| N=C(N)c1ccc(-c2ccc(-c3ccc4ccccc4c3)s2)s1 | -56.4% (active) |
| CCN(C(=O)c1cc2ccccc2[nH]1)[C@H]1CCC[C@@H](NCc2ccc(OC)cc2)C1 | 117% |
| O=C1/C=C/[C@@H](O)[C@@H]2C[C@@H](O)C[C@H]2/C=C/CCC[C@@H](C(F)(F)F)O1 | 104% |
| C=CCc1c2c(c(OC)c3ccoc13)C(=O)/C(=C/c1ccccc1OC)O2 | 68.8% |
| CCOC(=O)C1=C(C)N2C(=NC3=C(CCC/C3=C\c3ccc(Cl)cc3)C2c2ccc(Cl)cc2)S1 (configuration not stated) | -10.8% (active) |
| COc1ccc(CNC(=O)c2c(C)n([O-])c3cc(F)c(F)cc3[n+]2=O)cc1 | 101% |
| O=C(Nc1nc2ccccc2s1)c1cc(-c2ccc(F)cc2)n2nc(-c3ccccc3)cc2n1 | 107% |
| FCOC(C(F)(F)F)C(F)(F)F | 96.1% |
| Cc1cc2c3ccc(C)[n+](C)c3ccc2n1C | -5.59% (active) |
| CC(=O)OC[Si](C)(C)c1ccccc1 | 100% |
| COc1ccc2c(c1)CC/C(=C\c1cncc(Br)c1)C2=O | 100% |
| Cc1ccc(S(=O)(=O)N2CCCN(c3nc(-c4ccccc4)nc4nc(-c5ccccc5)oc34)CC2)cc1 | 110% |
| Nc1nccc(Nc2ccccc2)n1 | 105% |
| C=C1C(=O)O[C@H]2[C@H]1CC/C(COC(=O)NCc1ccc(Cn3c(=O)sn(-c4ccc(OC)cc4)c3=O)cc1)=C\CC[C@@]1(C)O[C@@H]21 | -18% (active) |
| O=C1/C(=C/c2ccc([N+](=O)[O-])cc2)COc2ccc(O)c(O)c21 | -14.6% (active) |
| CC1CCCN(CCCCCOc2ccc3oc4ccc(Cl)cc4c(=O)c3c2)C1 (configuration not stated) | 48.6% |
| CN1CCN(c2cc(F)c(NC3=C(Cl)C(=O)c4ncccc4C3=O)c(F)c2)CC1 | -26.4% (active) |
